# Entries with a potency or affinity are not part of this list. Active and inactive are the calls of the source. No rule for the calls is given here.
# Test system: not listed separately
# Test: A549 cell cytotoxicity, dose response, cytotoxicity control, plate reader, cherry-pick, antagonist series (AID 743412);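 also: 0% = neutral control wells and -100% = positive control wells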
# Details: series mostly up to 26 µM; activity change, negative = cytotoxicity: at the top concentration
row,SMILES,"activity change, negative = cytotoxicity"
1,Cc1ccc(CNS(=O)(=O)c2ccc3c(c2)CCN3C(=O)CCCC(=O)O)cc1,1.6% (inactive)
2,Cc1noc2ncnc(Sc3ccc(Br)cc3)c12,-14.9% (inactive)
3,O=S(=O)(Nc1ccc(O)c2ccccc12)c1ccc(OC(F)(F)F)cc1,-5.92% (inactive)

# Test system: not listed separately
# Test: toxicity toward HepG2 liver cells – cell-based, plate reader, cherry-pick, antagonist series, cytotoxicity control, dose response (AID 743416);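 also: 0% = neutral control wells and -100% = positive control wells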
# Details: series mostly up to 26 µM; activity change, negative = cytotoxicity: at the top concentration
row,SMILES,"activity change, negative = cytotoxicity"
1,CCc1ccc2oc(-c3ccc(N)cc3)nc2c1,-6.37% (inactive)
2,CCCCc1ccc(NC(=O)c2cnccn2)cc1,4.4% (inactive)
3,Cc1cc(C(=O)CSc2nnc3ccccn23)c(C)n1-c1ccccc1,-6.55% (inactive)
4,COC(=O)c1ccc2nc(-c3ccc4c(c3)OCO4)cn2c1,-13.6% (inactive)
5,O=C(Nc1ccc(Cl)cc1)Nc1ccccc1C(=O)O,-9.12% (inactive)
6,CC1CCCN(c2ncnc3c2cnn3-c2ccc(Cl)cc2)C1 (stereo not drawn),77.2% (inactive)
7,Cc1ccccc1-c1ccc([C@H]2[C@@H](CO)N3CCCCN(S(=O)(=O)c4ccc(F)cc4)C[C@@H]23)cc1,27.6% [at 12 µM] (inactive)
8,CC(=O)N1CCCCN2[C@H](CO)[C@H](c3ccc(-c4cccc(C)c4)cc3)[C@@H]2C1,4.34% (inactive)
9,N#C[C@@H]1[C@H](c2ccc(C#Cc3ccccc3F)cc2)[C@@H](CO)N1C(=O)C1CC1,-38.9% [at 23.5 µM] (inactive)
10,CCCNC(=O)N1[C@H](C#N)[C@H](c2ccc(C#Cc3ccc(F)cc3)cc2)[C@H]1CO,-3.06% (inactive)
11,CCCNC(=O)COC(=O)c1ccccc1C(=O)c1ccc(Cl)c([N+](=O)[O-])c1,-16.6% (inactive)
12,CN1c2ccc(-c3ccc(F)cc3)cc2[C@H]2[C@H](CCN2C(=O)Nc2ccc(F)cc2)[C@H]1CO,5.64% (inactive)
13,COc1ccc(-n2ncc3c(N(C)C4CCCCC4)ncnc32)cc1,-5.47% (inactive)
14,Cc1ccc(C)c(S(=O)(=O)N(C(=O)c2ccncc2)c2ccc(OC(=O)c3ccncc3)cc2)c1,-5.33% (inactive)
15,C[C@H]1CCCCO[C@@H](CN(C)C(=O)Nc2ccc(F)cc2)[C@@H](C)CN([C@@H](C)CO)C(=O)c2cc(NC(=O)C3CCCCC3)ccc2O1,21% [at 23.5 µM] (inactive)
16,Cc1ccc(S(=O)(=O)N(C)C[C@H]2Oc3c(cccc3N(C)C)C(=O)N([C@@H](C)CO)C[C@@H]2C)cc1,9.89% (inactive)
17,O=c1[nH]c(CSc2ccccn2)nc2c1oc1ccccc12,-1.81% (inactive)
18,N#C[C@@H]1[C@H](c2ccc(C#CC3CCCCC3)cc2)[C@@H](CO)N1S(=O)(=O)c1ccccc1,-152% [at 23.5 µM] (inactive)
19,CN1CCN(c2ccc(NC(=O)N3CCc4ccccc43)cc2)CC1,-13.8% (inactive)

row,SMILES,"activity change, negative = cytotoxicity"
1,C[C@H](CO)N1C[C@H](C)[C@H](CN(C)C(=O)Nc2cccc3ccccc23)OCCCC[C@H](C)Oc2ccc(NC(=O)CCC(F)(F)F)cc2C1=O,-24.7% (inactive)
2,C[C@H](CO)N1C[C@H](C)[C@H](CN(C)C(=O)Nc2cccc3ccccc23)OCCCC[C@H](C)Oc2ccc(NC(=O)c3ccccc3)cc2C1=O,-24.7% (inactive)
3,CC(C)CCn1cnc2c(oc3nc4c(cc32)CCCC4)c1=O,7.81% (inactive)
4,N#C[C@@H]1[C@H](c2ccc(C#CC3CCCCC3)cc2)[C@@H](CO)N1C(=O)c1cccc(F)c1,-11.4% [at 23.5 µM] (inactive)
5,COCCn1c(C)cc(C(=O)CSc2nnc3ccccn23)c1C,3.49% (inactive)
6,COc1ccc(S(=O)(=O)Nc2ccc3c(c2)C(=O)N([C@@H](C)CO)C[C@@H](C)[C@H](CN(C)C(=O)Nc2cccc4ccccc24)OCCCC[C@H](C)O3)cc1,3.69% (inactive)
7,Cc1ccc(Nc2nc3ccccc3s2)c(C)c1,3.76% (inactive)
8,CCCCNc1c(-c2cccc(-c3cc(C(C)=O)cs3)c2)nc2ccc(C)cn12,6.59% (inactive)
9,O=C(NCCc1ccc(Cl)cc1)c1ccc2c(c1)OCCO2,0.76% (inactive)
10,O=C(COc1ccc2c(c1)CCC2)Nc1ccccn1,10.2% (inactive)
11,Cc1ccccc1C(=O)Nc1ccc2c(c1)OCCO2,-9.68% (inactive)
12,O=C(COC(=O)c1ccccc1C(=O)c1ccc(Cl)c([N+](=O)[O-])c1)NC1CC1,-22% (inactive)
13,Cc1ccc(S(=O)(=O)Nc2ccc3c(c2)CC(=O)N([C@H](C)CO)C[C@H](C)[C@H](CN(C)Cc2ccc(Cl)c(Cl)c2)O3)cc1,-10.5% [at 23.5 µM] (inactive)
14,N#Cc1cccc(-c2ccc(C3[C@@H]4CN(C(=O)c5ccccn5)C[C@H]3N4)cc2)c1 (stereo partly drawn),-41.5% (inactive)
15,Cc1csc(NC(=O)c2ccc(N3CCCC3=O)cc2)n1,-7.61% (inactive)
16,c1ccc(-c2cn3c4c(sc3n2)CCCC4)cc1,-11.1% (inactive)
17,Cc1cccc(-c2ccc([C@H]3[C@@H](CO)N4CCCCN(C(=O)c5ccc6c(c5)OCO6)C[C@@H]34)cc2)c1,-30.7% (inactive)
18,O=C(Cc1ccncc1)NCC[C@H]1CC[C@H](NC(=O)C2CCCC2)[C@H](CO)O1,4.24% (inactive)

# Target: Melanocortin receptor 4 (Homo sapiens) (UniProt P32245)
# Test: blockade of melanocortin 4 receptor signaling – cell-based, plate reader, cherry pick, counter-screen for LGR2 antagonist project, dose response (AID 743444)
# Details: MC4R-expressing cells, antagonist mode; series mostly up to 35 µM; activity change, negative = inhibition: at the top concentration
row,SMILES,"activity change, negative = inhibition"
1,Cc1ccc(CNS(=O)(=O)c2ccc3c(c2)CCN3C(=O)CCCC(=O)O)cc1,18.7% (inactive)
2,Cc1noc2ncnc(Sc3ccc(Br)cc3)c12,35.7% (inactive)
3,O=S(=O)(Nc1ccc(O)c2ccccc12)c1ccc(OC(F)(F)F)cc1,7.27% (inactive)
